Reference: PubChem BioAssay (EPA / NIEHS)
Inconclusive results are not listed. Active and inactive are the calls of the source. The calls were made as follows: active = hit-call score of the fitted dose curve at least 0.9, where 1 is the maximum; inconclusive = response in the unintended direction; inactive = score below 0.9.

target: Androgen receptor (Homo sapiens) (UniProt P10275); assay: ATG_AR_TRANS: Attagene TRANS-FACTORIAL HepG2 Assay for human Androgen Receptor (AR) (AID 2282973); details: HepG2 Attagene TRANS-FACTORIAL AR reporter transcription
Sequence (P10275 whole entry, looked up, the tested form may be a part): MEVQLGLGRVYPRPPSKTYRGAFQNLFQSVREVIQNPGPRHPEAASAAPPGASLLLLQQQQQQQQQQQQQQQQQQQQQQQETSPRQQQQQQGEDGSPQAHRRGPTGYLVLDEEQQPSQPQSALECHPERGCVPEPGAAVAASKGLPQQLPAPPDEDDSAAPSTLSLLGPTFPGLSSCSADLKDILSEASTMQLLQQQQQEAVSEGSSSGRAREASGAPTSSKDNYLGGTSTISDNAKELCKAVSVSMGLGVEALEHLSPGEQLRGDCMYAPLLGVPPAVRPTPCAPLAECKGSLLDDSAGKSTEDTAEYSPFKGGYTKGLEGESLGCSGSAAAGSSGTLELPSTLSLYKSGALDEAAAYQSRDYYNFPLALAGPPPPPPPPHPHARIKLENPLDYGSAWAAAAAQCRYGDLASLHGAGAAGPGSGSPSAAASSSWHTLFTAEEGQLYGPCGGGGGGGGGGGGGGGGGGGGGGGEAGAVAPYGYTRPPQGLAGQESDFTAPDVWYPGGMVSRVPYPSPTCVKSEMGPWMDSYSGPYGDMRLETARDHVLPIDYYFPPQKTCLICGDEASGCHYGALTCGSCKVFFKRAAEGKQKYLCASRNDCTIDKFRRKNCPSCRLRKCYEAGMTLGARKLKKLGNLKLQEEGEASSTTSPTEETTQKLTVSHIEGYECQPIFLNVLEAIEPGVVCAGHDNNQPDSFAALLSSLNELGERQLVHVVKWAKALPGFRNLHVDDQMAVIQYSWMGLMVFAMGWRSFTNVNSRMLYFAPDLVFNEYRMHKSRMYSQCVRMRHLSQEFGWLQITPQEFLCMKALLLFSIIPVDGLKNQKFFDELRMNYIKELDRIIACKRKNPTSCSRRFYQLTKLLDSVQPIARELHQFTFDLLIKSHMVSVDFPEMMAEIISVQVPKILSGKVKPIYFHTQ
How it was run: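 Readout is reporter transcript abundance, quantified by fluorescent RT-PCR products separated on capillary electrophoresis. Human HepG2 liver cells carried transiently transfected NR-Gal4 chimera plus GAL4-UAS reporter constructs and were dosed for 24 h; activity scored upward versus DMSO.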

| Structure (SMILES) | outcome | AC50 |
| --- | --- | --- |
| O=c1cc(-c2ccccc2)oc2cc(O)cc(O)c12 | inactive | – |
| c1ccc2c(c1)CCC2 | inactive | – |
| CC(C)(CO)COC(=O)C(C)(C)CO | inactive | – |
| OCc1c[nH]c2ccccc12 | inactive | – |
| Cc1cccc(C)n1 | inactive | – |
| CCc1ccc(C)nc1 | inactive | – |
| c1ccc(-c2ccccn2)nc1 | inactive | – |
| O=S(=O)(O)C(F)(F)C(F)(F)C(F)(F)C(F)(F)C(F)(F)C(F)(F)C(F)(F)C(F)(F)C(F)(F)C(F)(F)F | inactive | – |
| COCCOCCOCCOCCOC | inactive | – |
| COc1cc(C(C)C)ccc1C | inactive | – |
| CC(=O)OC1CCCCC1 | inactive | – |
| O=C(c1ccccc1)c1ccccc1 | inactive | – |
| OCCN1CN(CCO)CN(CCO)C1 | inactive | – |
| FC(F)(F)C1(F)C(F)(F)C(F)(F)C(F)(F)C1(F)F | inactive | – |
| CCCCC[C@H](O)CC(=O)CCc1ccc(O)c(OC)c1 | inactive | – |
| Nc1cc([N+](=O)[O-])ccc1Cl | inactive | – |
| CC=CCO | inactive | – |
| CCCCCCCCCCCCC[N+](C)(C)Cc1ccccc1 | inactive | – |
| FC(F)=C(F)C(F)(F)C(F)(F)C(F)(F)C(F)F | inactive | – |
| Cc1ccc(S(=O)(=O)Oc2ccc(N=Nc3ccc(-c4ccc(N=Nc5c(O)ccc6cc(S(=O)(=O)O)cc(S(=O)(=O)O)c56)c(C)c4)cc3C)cc2)cc1 | inactive | – |

| Structure (SMILES) | outcome | AC50 |
| --- | --- | --- |
| CCCCCCOc1ccc(O)cc1 | inactive | – |
| CC(C)(C)c1cc(O)c(C(C)(C)C)cc1O | inactive | – |
| c1ccc2[nH]ccc2c1 | inactive | – |
| CCCC(=O)OCC(COC(=O)CCC)OC(=O)CCC | inactive | – |
| Cc1c(C(=O)c2c[nH]n(C)c2=O)ccc(S(C)(=O)=O)c1C1=NOCC1 | inactive | – |
| CCCCCCCCCCCC[N+](C)(C)Cc1ccccc1 | inactive | – |
| C=CC/C=C/C/C=C/C/C=C/C | inactive | – |
| OCCCS | inactive | – |
| C=CC(=O)OCCOC(=O)C=C | inactive | – |
| Nc1ccc(N)c2c1C(=O)c1ccccc1C2=O | inactive | – |
| N[C@H]1C(O)O[C@H](CO)[C@H](O)[C@@H]1O (some centres undefined) | inactive | – |
| Nc1nc2ccc([N+](=O)[O-])cc2s1 | inactive | – |
| OCc1cccc(Oc2ccccc2)c1 | inactive | – |
| O=CN1CCOCC1 | inactive | – |
| ON(Cc1ccccc1)Cc1ccccc1 | inactive | – |
| Oc1cc2ccccc2cc1O | inactive | – |
| CCCCC(CC)COC(=O)/C=C/c1ccc(OC)cc1 (centres undefined) | inactive | – |
| CC(=O)C1(C)CC2=C(CCCC2(C)C)CC1C (centres undefined) | – | 158 µM (active) |
| c1ccc(-c2ccccc2-c2ccccc2)cc1 | inactive | – |
